INS-1E GSIS act: primary screen for activators of insulin secretion dependent on glucose, INS-1E cells, GLuc reporter luminescence. INS-1E GLuc reporter insulin secretion, 2-3 h. hit rate 0.61% among 370,000. activation, % at 16.6 µM;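 active = lowest replicate activation of at least 40%, so every replicate reaches that level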;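 also: 0% = median of neutral control wells and 100% = median of IBMX positive control wells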
dFosB act-1: activators of mouse delta FosB homodimer; P13346; activation, % at 25 µM; hit rate 0.99% among 340,000; AID 493131; purified delta FosB, TAMRA-CDK5 oligo fluorescence polarization; percent of positive-control signal above neutral wells;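 active = mean activation above about 17%, with every replicate also reaching it, limit read from the data, passing the limit was not always enough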
Target sequence (P13346 whole entry, looked up): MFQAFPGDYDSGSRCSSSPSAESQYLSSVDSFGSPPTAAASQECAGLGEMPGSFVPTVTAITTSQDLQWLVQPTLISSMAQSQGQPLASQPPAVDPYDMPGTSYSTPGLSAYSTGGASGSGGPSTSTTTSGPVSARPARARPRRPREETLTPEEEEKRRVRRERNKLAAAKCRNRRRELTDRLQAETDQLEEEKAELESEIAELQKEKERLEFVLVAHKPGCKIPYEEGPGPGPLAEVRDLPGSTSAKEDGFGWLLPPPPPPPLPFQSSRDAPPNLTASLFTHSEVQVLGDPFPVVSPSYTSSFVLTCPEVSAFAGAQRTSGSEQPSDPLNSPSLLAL
Neddylation inh: inhibitors of human cullin neddylation | TR-FRET cullin neddylation, biochemical | inhibition, % at 25 µM | hit rate 0.58% among 360,000 | AID 651699; in the data active = inhibition above about 36%
A1 inh: inhibitors of the anti-apoptotic protein A1, read as caspase activation. MEF A1-2A-BIM cells, Caspase-Glo 3/7 luminescence, 3 h; percent of clofoctol response, vehicle zero. hit rate 0.066% among 330,000. caspase activation, % (concentration not given with the values);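 active = over half of replicate activation scores above 10%, or exactly half above 10 with the replicate mean above 10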
Vif inh: inhibitors of HIV Vif; HEK293T cells, Vif self-association by quenched fluorescence, imaging, 24 h; inhibition, % at 7.49 µM; hit rate 0.35% among 340,000; in the data active = inhibition above about 50%, passing the limit was not always enough
dFosB act-2: enhances mouse delta FosB homodimer binding to DNA | shares compounds with dFosB act-1 | purified delta FosB, TAMRA-CDK5 oligo fluorescence polarization; normalised: neutral wells 0, positive control 100 | activation, % at 24.9 µM | 2,400 tested, under 10 active;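 active = highest replicate activation at or above 34% and every replicate reaching that threshold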;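 also: higher polarization means more probe DNA bound by delta FosB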
Numbers without * were called inactive; ? = inconclusive; . = no result given. Only some compounds are listed: those with a hit (about 1.9% of all), similar ones and a draw of the others.

SMILES | INS-1E GSIS act | dFosB act-1 | Neddylation inh | A1 inh | Vif inh | dFosB act-2
COc1cccc(S(=O)(=O)N[C@@H]2CC[C@H](CCn3cc(-c4ccccn4)nn3)O[C@@H]2CO)c1 | -1 | . | . | . | . | .
COCC(=O)N(C)C[C@H]1Oc2cc(-c3ccc(C)cc3)ccc2S(=O)(=O)N([C@H](C)CO)C[C@H]1C | 2 | . | . | . | . | .
COc1ccc(NC(=O)C(=O)NCC(c2ccco2)N2CCc3ccccc32)cc1 (stereo not drawn) | . | 3 | 10 | 2 | 2 | .
COc1ccc(Cn2c(C)c(C)c(C#N)c2NC(=O)Nc2cccc(C)c2)cc1 | . | 63* | -2 | 0 | -26 | 3
CN1/C(=C\C(=O)CSc2nnc(NCc3ccccc3)s2)C(C)(C)c2ccccc21 | -42 | 23* | 11 | -1 | -17 | 5
COc1cc(/C=N/n2cnnc2)ccc1OCCOc1ccccc1 | . | -10 | -6 | 1 | -4 | .
CCNc1nc(C)cc(COC)c1C#N | . | 4 | . | -2 | . | .
CO[C@@H]1CN(C)C(=O)c2ccc(NC(=O)Nc3ccccc3F)cc2OC[C@@H](C)N(C)C[C@@H]1C | 23 | . | . | . | . | .
O=C(Nc1ccn(CCCNCc2ccccc2)c(=O)n1)OCc1ccccc1 | -50 | -5 | -1 | . | . | .
N#Cc1nc(-c2ccccc2)oc1N1CCCCC1 | 34 | -3 | . | 0 | -11 | .
Cc1noc(C)c1S(=O)(=O)Nc1cccc2c1O[C@H](CN(C)S(=O)(=O)c1c(C)noc1C)[C@H](C)CN([C@@H](C)CO)C2=O | -2 | . | . | . | . | .
O=C(Nc1nccs1)[C@H]1[C@H](CO)[C@H]2Cn3c(cccc3=O)[C@@H]1N2C(=O)C1CC1 | 2 | . | . | . | . | .
CC(C)(C)c1ccc(C(=O)Cn2nc(C(=O)O)c3ccccc3c2=O)cc1 | -17 | 29* | -15 | 0 | 0 | 6
CC/C(=N\NC(=O)CSCc1ccccc1Br)c1ccc2c(c1)OCCO2 | . | 20* | -5 | -1 | 0 | 0
S=c1[nH]nc(-c2cc(-c3ccccc3)n[nH]2)n1/N=C/C=C/c1ccccc1 | 4 | 41* | 5 | 0 | 3 | 0
CC(=O)n1cc(/C=N/NC(=O)c2cccc(O)c2)c2ccccc21 | -8 | 27* | -10 | -1 | . | 6
C=CCn1c(COc2ccccc2F)nnc1SCC(=O)Nc1cc(C)on1 | -3 | 18* | 7 | 2 | -6 | ?
C[C@H]1CN([C@@H](C)CO)C(=O)c2cc(NC(=O)Cc3ccccc3)ccc2O[C@@H]1CN(C)Cc1ccc(Oc2ccccc2)cc1 | -17 | . | . | . | . | .
CC(=O)Nc1cc2cc(NS(=O)(=O)c3ccc(Cl)cc3)ccc2oc1=O | -4 | 93* | 31 | 0 | . | 1
Cc1ccc(SCc2nc3ccccc3n2CC(=O)Nc2c(C)cccc2C)cc1 | 3 | 32* | 9 | 0 | 19 | 0
Cc1nn(-c2ccc(F)cc2)c(Cl)c1/C=N/NC(=O)c1cccs1 | 8 | 39* | 21 | 0 | -4 | -3
O=c1[nH]c(/C=C/c2cccc3ccccc23)nc2ccccc12 | -4 | 25* | -15 | -2 | 2 | -2
CC(=O)c1cccc(NC(=O)CC2S/C(=N/N=C/c3ccccc3)NC2=O)c1 (stereo not drawn) | 18 | 49* | 1 | 1 | 2 | 3
Cc1cc(C)nc(N/N=C/c2ccc(Cl)cc2)n1 | 4 | -5 | -6 | 0 | 2 | .
Cc1ccc(Nc2nc(N)c3ccccc3n2)cc1C | -22 | 42* | 32 | -10 | -3 | 1
O=C(c1coc2ccc(O)c(CN3CCOCC3)c12)C1CC1 | . | -2 | 0 | 0 | -5 | .
C[C@H]1CN([C@@H](C)CO)C(=O)c2cc(-c3cccc(C#N)c3)cnc2O[C@@H]1CN(C)C(=O)c1ccccn1 | 16 | . | . | . | . | .
CCOc1cc(/C=N/NC(=O)c2ccc(CN3CCOCC3)cc2)ccc1OCc1ccccc1 | -19 | 21* | 18 | 0 | -11 | -4
CCc1ccc(NC(=O)CSc2nc(N)c(NC(=O)c3ccc(F)c(F)c3)c(=O)[nH]2)cc1 | 18 | 29* | -5 | 1 | -11 | 4
CN(/N=C/c1ccc(-c2ccc([N+](=O)[O-])cc2)o1)c1ccccc1 | 18 | 1 | -13 | -1 | . | .
